Screening data: PubChem BioAssay, National Center for Advancing Translational Sciences (NCATS)
In the library only some 6.7% were active in any assay of this set; here they are far more common.
MCF10A rereplic – A quantitative high throughput screen for small molecules that induce DNA re-replication in MCF 10a normal breast cells; AID 624296, 2012; 350,000 tested, 2.9% active; Potency, µM (highest dose often 46.1 µM), for the others: top-dose activity, positive = re-replication, actives largely listed as activators; MCF 10A DNA re-replication, Hoechst nuclear intensity, 48 h; note: % of control where 0% means no effect; nearly all actives have a fitted effect of over 50% in size
KB-3-1 cytotox – qHTS assay for MDR1-selective chemotherapeutics: Primary screen using the parental adenocarcinoma cell KB-3-1 | Potency, µM (top dose mostly 46.1 µM), hits mostly cytotoxic | KB-3-1 viability, CellTiter-Glo ATP luminescence, 72 h | 400,000 tested, 1.4% active; note: % is set by controls: 0 for no effect and ±100 for the full control effect; nearly all actives have a fitted effect of over 60% in size
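Screening of KB-3-1 cells (DMEM, 10% FBS, phenol-red free) ran from lowest to highest compound concentration; after 72 h at 37 °C viability was read luminescently and curves fitted.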
SW480 rerep – A quantitative high throughput screen for small molecules that induce DNA re-replication in SW480 colon adenocarcinoma cells. 340,000 tested, 1.8% active. SW480 DNA re-replication, Hoechst DNA content imaging, 48 h. AID 624297, 2012. Potency, µM (series often up to 46.1 µM), for inactives: top-dose re-replication activation, most hits filed as activators; note: % of control where 0% means no effect; nearly all actives have a fitted effect of over 55% in size
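Treated cells incubate 48 hr (37 C, 5% CO2), are stained 40 min with Hoechst, and nuclear fluorescence is enumerated; a rise in nuclei with high DNA signal marks re-replication.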
KB-V1 cytotox – qHTS assay for MDR1-selective chemotherapeutics: Primary screen using the drug-selected MDR subline cells KB-V1; Potency, µM (highest dose often 46.1 µM), hits mostly cytotoxic; AID 1347076, 2019; KB-V1 MDR cells viability, CellTiter-Glo, 72 h; 400,000 tested, 3.4% active; note: % is set by controls: 0 for no effect and ±100 for the full control effect; nearly all actives have a fitted effect of over 60% in size
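KB-V1 cells (P-gp-expressing MDR subline of KB-3-1) in phenol-red-free DMEM with 10% FBS were exposed to library compounds over a concentration series for 72 h at 37 degrees C. Viability read by CellTiter-Glo luminescence; concentration-effect curves fitted after normalization.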
PINK1 modulator – A Quantitative High throughput Screen to Identify Chemical Modulators of PINK1 Expression. PINK1 immunofluorescence, high-content cytometry, 24 h. Potency, µM (top dose mostly 76.6 µM), without a hit: at the highest dose activation (PINK1 increase), actives largely listed as activators. 410,000 tested, 0.2% active. AID 624263, 2012; active = well fitted activation curve with a large enough effect; inconclusive = small, poorly fitted or top-dose-only effect; cell line not stated here; note: % of control where 0% means no effect; nearly all actives have a fitted effect of over 65% in size
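PINK1 protein level read as immunofluorescence by microplate cytometer in a fixed, stained stable cell line after 24 h exposure to five compound concentrations, with CCCP as control.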
The depositor's hits bear a star; [ ] = remark or other dose. Unless noted, calls come from the whole dose curve; as a rule, active = well fitted curve in the direction sought with a large enough effect; inconclusive = small, poorly fitted or top-dose-only effect, or another doubt; inactive = no such curve, though single readings can be large; an effect the other way counts as inactive or inconclusive. Potency is the fitted concentration of half-maximal effect.

Screening CCOC(=O)CSc1c(-c2cccs2)[nH]c2ccccc12 returned MCF10A rereplic 23.1µM*, KB-3-1 cytotox inconclusive, SW480 rerep inconclusive, KB-V1 cytotox inconclusive and PINK1 modulator 1.8%.
For COc1cc2c(cc1OC)C(C)N(C(=O)c1cc3c(s1)-c1c(C)cccc1OC3)CC2 (centres undefined) the results were MCF10A rereplic 16.4µM*, KB-3-1 cytotox inactive, SW480 rerep -0.1%, KB-V1 cytotox inactive and PINK1 modulator -1.1%.
`Cc1ccc(C)c(OCCC(=O)OCC(=O)NCCc2ccc(S(N)(=O)=O)cc2)c1` gave MCF10A rereplic -3.1%, KB-3-1 cytotox inactive, SW480 rerep -16.1%, KB-V1 cytotox inactive and PINK1 modulator 0.2%.
CC(C)c1nc(N2CCN(C(=O)c3ccco3)CC2)c(C#N)c2c1COC(C)(C)C2 was read as MCF10A rereplic inconclusive, KB-3-1 cytotox inconclusive, SW480 rerep 24.1%, KB-V1 cytotox 18.4µM* and PINK1 modulator 0.7%.
OC(Cc1cccnc1)(Cc1cccnc1)c1cc2ccccc2[nH]1 was read as MCF10A rereplic 24.5%, KB-3-1 cytotox inactive, SW480 rerep 0.8%, KB-V1 cytotox inactive and PINK1 modulator -1.4%.
CC1(C)CC(=O)C2=C(C1)NC(Nc1nc3ccccc3o1)=NC2c1ccccc1Cl (centres undefined) was read as KB-3-1 cytotox inactive, KB-V1 cytotox inactive and PINK1 modulator -0.4%.
`O=C(Nc1nc(-c2cccs2)cs1)C1CC(=O)N(c2ccc3c(c2)OCCO3)C1` (centres undefined) gave KB-3-1 cytotox inactive, KB-V1 cytotox inactive and PINK1 modulator 0.1%.
CC1(C)CC(=O)C2=C(C1)N(c1ccc(F)cc1)C(N)=C(C#N)C2c1cccs1 (centres undefined) was read as MCF10A rereplic 18.4µM*, KB-3-1 cytotox inactive, SW480 rerep inconclusive, KB-V1 cytotox inconclusive and PINK1 modulator 2.8%.
For O=C(Nc1ccc(C(=O)OCc2cc(=O)n3c4c(sc3n2)CCCC4)cc1)c1ccc(F)cc1 the results were PINK1 modulator 0.4%.
Screening CCN(CC)c1ccc(-n2nc3cc(C)c(NC(=O)c4ccccc4F)cc3n2)cc1 returned KB-3-1 cytotox inactive, KB-V1 cytotox inconclusive and PINK1 modulator inconclusive.
`CC1(C(=O)Nc2ccc(Cl)cc2)Cc2c(-c3ccc(C(N)=O)cc3)ccnc2O1` (centres undefined) gave KB-3-1 cytotox inactive, KB-V1 cytotox inactive and PINK1 modulator 2.4%.
`Cc1nn2cc(-c3cccc(Cl)c3)cnc2c1Cl` gave MCF10A rereplic 9.2µM*, KB-3-1 cytotox 13µM*, SW480 rerep 6.51µM*, KB-V1 cytotox 5.8µM* and PINK1 modulator 1.6%.
CN(c1ccccc1)S(=O)(=O)c1ccc(C(=O)Nc2nnc(C3CC3)o2)cc1 was read as MCF10A rereplic -5.8%, KB-3-1 cytotox inactive, SW480 rerep 0.6%, KB-V1 cytotox inactive and PINK1 modulator 1.1%.
Screening C=CCSc1nnc(C)c(/C=C/Nc2ccc(Cl)cc2)n1 returned MCF10A rereplic 20.6µM*, KB-3-1 cytotox inactive, SW480 rerep inconclusive, KB-V1 cytotox inactive and PINK1 modulator 2.5%.
`Cc1ccc(OCC(COCc2ccccc2)NC(C)C)cc1` (centres undefined) gave MCF10A rereplic inconclusive, KB-3-1 cytotox inactive, SW480 rerep -11.2%, KB-V1 cytotox inactive and PINK1 modulator 6.8%.
CC(=O)c1sc(NC(=O)C=C(C)C)nc1C was read as MCF10A rereplic 10.6%, KB-3-1 cytotox inactive, SW480 rerep 4.4%, KB-V1 cytotox inactive and PINK1 modulator 1.0%.
Screening COC(=O)C(C)SC1=N/C(=C/c2ccc(-n3cncn3)cc2)C(=O)N1 (centres undefined) returned MCF10A rereplic 16.4µM*, KB-3-1 cytotox inactive, SW480 rerep inconclusive, KB-V1 cytotox inactive and PINK1 modulator 0.1%.
For CCOC(=O)c1cnc2ccc(OC(F)(F)F)cc2c1Nc1ccccc1C(=O)O the results were KB-3-1 cytotox inactive, KB-V1 cytotox inactive and PINK1 modulator 0.4%.
For COc1cccc(C(=O)Cn2c(=N)n(C)c3ccccc32)c1 the results were MCF10A rereplic 6.3%, KB-3-1 cytotox 10.3µM*, SW480 rerep 0.4%, KB-V1 cytotox inactive and PINK1 modulator -2.4%.
Screening N#CC1=C(N)Oc2cc3c(cc2C1c1ccc(Cl)cc1)OCO3 (centres undefined) returned MCF10A rereplic 52.7%, KB-3-1 cytotox inactive, SW480 rerep 6.2% and KB-V1 cytotox inactive.
CC(C)C(=O)OCC(=O)[C@@]12OC(C3CCCCC3)O[C@@H]1CC1C3CCC4=CC(=O)C=C[C@]4(C)C3[C@@H](O)C[C@@]12C (some centres undefined) was read as MCF10A rereplic inconclusive and SW480 rerep 11.9µM*.
For CC(NC(=O)c1cccnc1)C(=O)O (centres undefined) the results were MCF10A rereplic -9.4%, KB-3-1 cytotox inactive, SW480 rerep 1.03µM*, KB-V1 cytotox inactive and PINK1 modulator 0.8%.
Cc1ccc(C2=NOC(=O)/C2=C\c2ccc(C)o2)cc1 was read as MCF10A rereplic 16.4µM*, KB-3-1 cytotox inactive, SW480 rerep inconclusive, KB-V1 cytotox inactive and PINK1 modulator -0.9%.
Screening CCC(C)Sc1ccc(-c2nc3cnccn3c2NC2CCCCC2)cc1 (centres undefined) returned MCF10A rereplic inconclusive, KB-3-1 cytotox inconclusive, SW480 rerep inconclusive, KB-V1 cytotox inconclusive and PINK1 modulator -1.9%.
`COc1ccc(N2CCN(C(=O)Cc3ccc(Br)cc3)CC2)cc1` gave MCF10A rereplic 7.8%, KB-3-1 cytotox inactive, SW480 rerep -8.1%, KB-V1 cytotox 20.6µM* and PINK1 modulator -0.6%.
`Cc1nnc(NC(=O)CSc2ncnc3scc(-c4ccccc4)c23)s1` gave MCF10A rereplic inconclusive, KB-3-1 cytotox inactive, SW480 rerep inconclusive, KB-V1 cytotox inconclusive and PINK1 modulator 78.4%[38.3 µM].
Screening COc1ccc(Cl)cc1NC(=O)CSc1ccc2nnc(CCNS(=O)(=O)c3ccccc3)n2n1 returned KB-3-1 cytotox inactive, KB-V1 cytotox inactive and PINK1 modulator 0.0%.
O=C(CSc1nc2ccccc2n1-c1ccccc1)Nc1ncc(Cl)cc1Cl was read as MCF10A rereplic inconclusive, KB-3-1 cytotox 5.17µM*, SW480 rerep 7.0%, KB-V1 cytotox inconclusive and PINK1 modulator 5.9%.
